Data from PubChem BioAssay (NCATS).
Values joined by “and” are separate entries in the source; they are usually repeats but may differ in a detail not shown here. Equal entries are not always repeated. Records with an inconclusive call do not appear. Some compounds were tested as several samples or in several runs, with calls that do not always agree. Active and inactive are the calls of the source. Calls come from the whole dose curve; as a rule, active = well fitted curve in the direction sought with a large enough effect; inconclusive = small, poorly fitted or top-dose-only effect, or another doubt; inactive = no such curve, though single readings can be large; an effect the other way counts as inactive or inconclusive.

Columns and labels:
[1] = Viability qHTS for spleen associated tyrosine kinase inhibitor (SYKi) naive MV4-11 cells (AID 1963823); note: nearly all actives have a fitted effect of over 40% in size
Summary of the method: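 CellTiter-Glo luminescence, 10 min room-temperature incubation, gave viability. Cells: naive MV4-11 (500/well), treated 72 hr at 37 C, 5% CO2.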

[2] = Viability qHTS for spleen associated tyrosine kinase inhibitor (SYKi) drug resistant MV4-11 cells (AID 1963824); note: nearly all actives have a fitted effect of over 35% in size
Summary of the method: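 SYK inhibitor-resistant MV4-11 AML cells, 500 per well, added to predispensed compounds and incubated 72 hr at 37 C, 5% CO2. Viability measured by CellTiter-Glo luminescence after 10 min at room temperature.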

[3] = Quantitative highthroughput screen to assess conditional lethalithy of NOMO1 cells grown in RPMI1640 with untreated serum (RPMI+s) (AID 1963876); note: nearly all actives have a fitted effect of over 35% in size;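 for Viability: 100% = DMSO wells and 0% = empty wells without cells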
Summary of the method: (§1)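 Each medium arm—HPLM with 10% dialyzed FBS, or RPMI1640 with 5 mM glucose and 10% untreated or dialyzed FBS—was screened against an 11-point, 3-fold compound titration for 48 h at 37 °C, with CellTiter-Glo luminescence as endpoint.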

[4] = Quantitative highthroughput screen to assess conditional lethalithy of NOMO1 cells grown in Human Plasma-Like Medium with dialyzed fetal bovine serum (HPLM+ds) (AID 1963878); note: nearly all actives have a fitted effect of over 35% in size;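 for Viability: 100% = DMSO wells and 0% = empty wells on each plate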
Summary of the method: as §1

[5] = Quantitative highthroughput screen to assess conditional lethalithy of SEM cells grown in Human Plasma-Like Medium with dialyzed fetal bovine serum (HPLM+ds) (AID 1963882); note: nearly all actives have a fitted effect of over 35% in size; for Viability: series mostly up to about 46 µM
Summary of the method: as §1

[6] = Quantitative highthroughput screen to assess conditional lethalithy of SEM cells grown in RPMI1640 with dialyzed fetal bovine serum (RPMI+ds) (AID 1963884); note: nearly all actives have a fitted effect of over 35% in size;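 for Viability: series mostly up to about 46 µM; 100% = DMSO control wells and 0% = empty wells without cells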
Summary of the method: as §1

[7] = Cellular viability qHTS for adrenocortical cancer (ACC) cell line SW-13 (AID 1963989); details: SW-13 ACC cells viability, CellTiter-Glo, 48 h; activity (max response): stronger effect = lower value; note: nearly all actives have a fitted effect of over 65% in size;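 for activity (max response): cells grown in serum-free medium with ITS supplement; % is set by controls: 0 for no effect and ±100 for the full control effect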
Summary of the method: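 Luminescent ATP read-out (CellTiter-Glo, 20 min at room temperature) measured metabolically competent SW-13 cells after 48 h compound treatment. Final concentrations spanned up to 46 uM; bortezomib served as positive control.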

[8] = Quantitative highthroughput screen to assess conditional lethalithy of SEM cells grown in RPMI1640 with unreated serum (RPMI+s) (AID 1963883); note: nearly all actives have a fitted effect of over 35% in size;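 for Viability: 100% = DMSO wells and 0% = empty wells without cells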
Summary of the method: as §1

[9] = Cellular viability qHTS for adrenocortical cancer (ACC) cell line NCI-H295R (AID 1963990); note: nearly all actives have a fitted effect of over 60% in size
Summary of the method: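 IC50 and maximal efficacy derive from four-parameter logistic modelling of titration curves, with reads scaled between DMSO-only wells (0%) and doxorubicin hydrochloride (100% inhibition). Compounds spanned up to 46 uM over 48 h.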

[10] = Quantitative highthroughput screen to assess conditional lethalithy of P12 Ichikawa cells grown in Human Plasma-Like Medium with dialyzed fetal bovine serum (HPLM+ds) (AID 1963879); details: Potency: viability; note: nearly all actives have a fitted effect of over 35% in size; for Viability: series mostly up to about 46 µM
Summary of the method: as §1

[11] = Quantitative highthroughput screen to assess conditional lethalithy of P12 Ichikawa cells grown in RPMI1640 with dialyzed fetal bovine serum (RPMI+ds) (AID 1963880); details: Potency: P12-Ichikawa viability; note: nearly all actives have a fitted effect of over 35% in size;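 for Viability: 100% = DMSO wells and 0% = empty wells on each plate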
Summary of the method: as §1

[12] = Quantitative highthroughput screen to assess conditional lethalithy of P12 Ichikawa cells grown in RPMI1640 with untreated serum (RPMI+s) (AID 1963881); details: Potency: viability; note: nearly all actives have a fitted effect of over 35% in size;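 for Viability: series mostly up to about 46 µM; 100% = DMSO wells and 0% = empty wells without cells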
Summary of the method: as §1
Potency is the fitted concentration of half-maximal effect.

CC[C@H](C)C(=O)O[C@H]1C[C@@H](C)C=C2C=C[C@H](C)[C@H](CC[C@@H]3C[C@@H](O)CC(=O)O3)[C@H]21
active: Potency [1] 8.33 µM | Potency [2] 2.66 µM and 3.17 µM and 4.68 µM | Potency [4] 14.8 µM
inactive: Potency [3] | Potency [5] | Potency [6] | activity (max response) [7] -5.87%

N#CC[C@H](C1CCCC1)n1cc(-c2ncnc3[nH]ccc23)cn1
active: Potency [1] 8.2 µM | Potency [2] 20.6 µM | Potency [3] 14.8 µM | Potency [4] 7.43 µM
inactive: activity (max response) [7] -17.5%

O=C(C1CCCCC1)N1CC(=O)N2CCc3ccccc3C2C1 (configuration not stated)
inactive: Potency [1] | Potency [2] | Potency [3] | Potency [4] | activity (max response) [7] -9.94% and -6.75% | Potency [9]
active: Potency [8] 0.332 µM

Cc1nc2cnc3ccc(C#Cc4cccnc4)cc3c2n1-c1ccc(C(C)(C)C#N)cc1
active: Potency [1] 8.2 µM and 235 nM | Potency [2] 8.2 µM and 332 nM | Potency [3] 1.32 µM | Potency [4] 0.209 µM | Potency [6] 0.209 µM | Potency [9] 0.891 µM

COc1cc([C@@H]2c3cc4c(cc3[C@H](O)[C@H]3COC(=O)[C@H]23)OCO4)cc(OC)c1OC
active: Potency [1] 26.6 nM and 26.3 nM | Potency [2] 37.6 nM and 37.2 nM | Potency [3] 0.0042 µM | Potency [10] 0.0019 µM | Potency [11] 0.0021 µM | Potency [12] 0.0021 µM | Potency [5] 0.0026 µM | Potency [8] 0.0019 µM | Potency [6] 0.0026 µM | Potency [7] 9.2 nM and 44.7 nM | Potency [9] 7.3 nM and 50.1 nM

O=C(Nc1cccnc1)N1CCC(Cc2cccc(Oc3ccc(C(F)(F)F)cn3)c2)CC1
active: Potency [1] 3.66 µM and 4.17 µM | Potency [2] 4.61 µM and 3.72 µM | Potency [3] 10.5 µM | Potency [4] 8.33 µM | Potency [10] 8.33 µM | Potency [11] 4.18 µM | Potency [12] 3.72 µM | Potency [7] 15.8 µM | Potency [9] 17.8 µM

CCCCCCCCCC(=O)N[C@@H](Cc1c[nH]c2ccccc12)C(=O)N[C@H](CC(N)=O)C(=O)N[C@@H](CC(=O)O)C(=O)N[C@@H]1C(=O)NCC(=O)N[C@@H](CCCN)C(=O)N[C@@H](CC(=O)O)C(=O)N[C@H](C)C(=O)N[C@@H](CC(=O)O)C(=O)NCC(=O)N[C@H](CO)C(=O)N[C@@H]([C@@H](C)CC(=O)O)C(=O)N[C@@H](CC(=O)c2ccccc2N)C(=O)O[C@@H]1C
68.5 nM (active) and inactive: Potency [2]
inactive: Potency [1] | Potency [3] | Potency [4] | Potency [10] | Potency [5] | Potency [8] | Potency [6] | activity (max response) [7] 12.9% | Potency [9]

CN(C)c1ccc(-c2nc3ncc(Cl)c(N4CCN(CC(=O)Nc5nccs5)CC4)c3[nH]2)cc1
inactive: Potency [3] | Potency [10] | Potency [11] | Potency [12] | activity (max response) [7] -12.9% | Potency [9]
active: Potency [1] 0.257 µM | Potency [2] 0.645 µM | Potency [4] 18.7 µM

CC1(CN2CCC(n3c(=O)[nH]c4ccccc43)CC2)OCc2ccccc2-n2cccc21 (configuration not stated)
active: Potency [1] 16.6 µM | Potency [2] 21.1 µM and 10.3 µM and 14.8 µM | Potency [7] 20.6 µM and 25.1 µM | Potency [9] 23.1 µM
inactive: Potency [3] | Potency [4] | Potency [10] | Potency [11] | Potency [8] | Potency [6]

CC(=O)OCCN1C(=O)c2c(C)nc3ccc(S(=O)(=O)N4CCOCC4)cc3c2C1=O
inactive: Potency [1] | Potency [2] | Potency [5] | Potency [8] | Potency [6] | activity (max response) [7] -3.53%
active: Potency [3] 0.264 µM | Potency [10] 2.64 µM | Potency [11] 3.32 µM

CCCCCNC(=O)N1CCC(CN(Cc2ccc(Cl)cc2)Cc2ccc([N+](=O)[O-])s2)C1 (configuration not stated)
active: Potency [1] 20.9 µM | Potency [2] 13.2 µM | Potency [9] 28.2 µM
inactive: Potency [3] | Potency [10] | Potency [11]

NC(CO)(CO)CCc1ccc(Sc2cccc(OCc3ccccc3)c2)cc1Cl
active: Potency [1] 7.42 µM | Potency [2] 3.72 µM | Potency [3] 13.2 µM | Potency [4] 7.43 µM | Potency [10] 7.43 µM | Potency [11] 14.8 µM | Potency [12] 10.5 µM | Potency [9] 3.98 µM

O=C1c2ccccc2-[n+]2ccc3c([nH]c4ccccc43)c21
active: Potency [1] 0.82 µM | Potency [2] 0.651 µM | Potency [3] 6.62 µM | Potency [10] 8.33 µM | Potency [11] 9.35 µM | Potency [12] 8.33 µM | Potency [5] 2.64 µM | Potency [8] 3.32 µM | Potency [6] 3.32 µM | Potency [7] 2.82 µM | Potency [9] 2.82 µM

Nc1ccn([C@@H]2O[C@H](CO)[C@@H](O)[C@H]2O)c(=O)n1
active: Potency [3] 0.0743 µM | Potency [4] 0.0166 µM
inactive: Potency [1] | Potency [2] | Potency [12] | Potency [6] | activity (max response) [7] 10.2% | Potency [9]

CNC[C@H](O)c1ccc(O)c(O)c1
inactive: Potency [1] | Potency [2] | Potency [3] | Potency [4] | Potency [10] | Potency [11] | Potency [5] | Potency [8] | Potency [6] | activity (max response) [7] -16.4% and -3.87% | Potency [9]
